12-LOX inh = inhibitors of human 12S-lipoxygenase ALOX12; P18054; purified 12hLO, xylenol orange hydroperoxide absorbance; Potency, µM (series often up to 108 µM), without a hit: at the top dose activity change, negative = inhibition, usual class: inhibitors; hit rate 1.1% among 580,000; AID 1671190; note: potency is the fitted concentration of half-maximal effect
Target sequence (P18054 whole entry, looked up): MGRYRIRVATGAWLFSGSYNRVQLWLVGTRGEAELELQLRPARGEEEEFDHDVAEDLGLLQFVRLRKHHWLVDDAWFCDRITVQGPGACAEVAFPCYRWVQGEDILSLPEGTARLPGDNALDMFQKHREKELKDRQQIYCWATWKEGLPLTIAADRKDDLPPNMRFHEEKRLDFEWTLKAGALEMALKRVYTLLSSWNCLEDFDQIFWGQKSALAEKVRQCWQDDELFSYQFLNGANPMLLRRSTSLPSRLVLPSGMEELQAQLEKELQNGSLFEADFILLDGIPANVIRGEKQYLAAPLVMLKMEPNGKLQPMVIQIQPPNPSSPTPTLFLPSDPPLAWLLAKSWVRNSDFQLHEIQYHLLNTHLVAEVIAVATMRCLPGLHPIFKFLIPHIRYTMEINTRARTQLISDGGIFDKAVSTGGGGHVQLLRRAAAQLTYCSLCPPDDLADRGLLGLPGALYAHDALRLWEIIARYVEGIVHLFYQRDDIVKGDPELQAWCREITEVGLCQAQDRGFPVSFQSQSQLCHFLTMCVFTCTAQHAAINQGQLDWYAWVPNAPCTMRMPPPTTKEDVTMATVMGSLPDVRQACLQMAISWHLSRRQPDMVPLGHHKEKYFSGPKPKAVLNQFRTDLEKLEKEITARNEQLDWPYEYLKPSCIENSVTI
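Purified human 12hLO at 150 nM in 25 mM Hepes, 0.01% Triton X-100, pH 7.0, preincubated 15 min at room temperature with compound. Reaction started with 40 uM arachidonic acid, 30 min at room temperature. Hydroperoxide measured by Fe-xylenol orange, 573/405 nm absorbance ratio.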
HT1080-NT tox = kills 2HG-producing HT-1080-NT fibrosarcoma cells; HT-1080-NT fibrosarcoma viability, CellTiter-Glo ATP luminescence, 48 h; Potency, µM (top dose mostly 46.1 µM), for inactives: top-dose activity, negative = less viability, hits mostly cytotoxic; hit rate 1.6% among 360,000; AID 686970;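 note: NT is the 2HG producing partner of a matched IDH1 knockdown line; potency is the fitted concentration of half-maximal effect; 0% = DMSO-treated cells and -100% = media-only wells without cells; nearly all actives have a fitted effect of over 55% in size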
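A 48-hour cytotoxicity screen used HT-1080-NT cells plated 2 hours before compound delivery. ATP-based CellTiter-Glo luminescence measured viability, normalized to DMSO and no-cell controls.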
TDP1 cell CPT = growth inhibition of DT40 Tdp1-/-;hTDP1 cells with camptothecin (screen for TDP1 inhibitors); AID 686979; Potency, µM (titrated, usually from 46.2 µM), inactives show at the top dose activity change, negative = growth inhibition, usual class: inhibitors; chicken DT40 Tdp1-/-;hTDP1 cells + 20 nM CPT, ATP luminescence, 48 h; hit rate 12% among 420,000; note: potency is the fitted concentration of half-maximal effect; nearly all actives have a fitted effect of over 55% in size
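Chicken DT40 Tdp1-/- cells complemented with human TDP1, 400 cells/well, exposed to compounds plus 20 nM camptothecin for at least 48 h at 37 C; viability read as ATP content by CellTiter-Glo luminescence.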
IL-1B inflam inh = inhibitors of inflammasome signaling (IL-1 beta secretion); THP-1 LPS/ATP IL-1B secretion, AlphaLISA, 16 h; active compounds read low; activity change, % at 57.5 µM; hit rate 4.7% among 360,000; AID 743279; in the data active = activity change below about -50%; inconclusive = mostly about -30% to -49%
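Secreted IL-1B measured by AlphaLISA bead assay after 16 h compound exposure of THP-1 cells; compounds (final up to 57.5 uM) added 1 h before LPS (250 ng/mL) and ATP (1.25 mM) stimulation; lower signal means less secretion.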
TDP1 cell noCPT = qHTS for Inhibitors of human tyrosyl-DNA phosphodiesterase 1 (TDP1): qHTS in cells in absence of CPT; DT40 Tdp1-/- hTDP1 cells, no CPT, ATP luminescence, 48 h; Potency, µM (top dose mostly 46.2 µM), without a hit: top-dose activity change, negative = growth inhibition, most hits filed as inhibitors; hit rate 15% among 420,000; AID 686978, 2013; note: potency is the fitted concentration of half-maximal effect; nearly all actives have a fitted effect of over 55% in size
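A cellular qHTS used chicken DT40 cells lacking endogenous Tdp1 but carrying stably transfected human TDP1. Compounds were applied without camptothecin, and cell growth kinetics were judged by ATP-dependent luminescence after ≥48 hr.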
HT1080 IDH1KD tx = kills HT-1080 cells with IDH1 knockdown | hit rate 2% among 360,000 | HT-1080 IDH1 knockdown viability, ATP luminescence, 48 h | AID 686971 | Potency, µM (highest dose often 46.1 µM), for inactives: at the highest dose activity, negative = toxicity, actives largely listed as cytotoxic;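 note: potency is the fitted concentration of half-maximal effect; 0% = DMSO wells and -100% = cell-free medium wells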
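CellTiter-Glo luminescence after 48 h compound exposure at 37 degrees C of IDH1-knockdown HT-1080 cells in 5% FBS RPMI. %Activity scaled between DMSO wells and cell-free media wells, with curves fitted and assigned curve classes.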
Active calls of the source: *; i = inactive; ? = inconclusive; / = no result given. This is one part of a sample in which hits are shown more often than they occur. Unless noted, calls come from the whole dose curve; as a rule, active = well fitted curve in the direction sought with a large enough effect; inconclusive = small, poorly fitted or top-dose-only effect, or another doubt; inactive = no such curve, though single readings can be large; an effect the other way counts as inactive or inconclusive. Unless noted, % is set by controls: 0 for no effect and ±100 for the full control effect.

SMILES	12-LOX inh	HT1080-NT tox	TDP1 cell CPT	IL-1B inflam inh	TDP1 cell noCPT	HT1080 IDH1KD tx
O=C(Nc1cc(Cl)ccc1O)c1cc(-c2ccc3c(c2)OCO3)on1	?	/	-5.2%	/	2.3%	/
O=C(OCc1ccc(Br)cc1)c1cc([N+](=O)[O-])ccc1N1CCOCC1	7.7%	?	0.731µM*	21.9	0.461µM*	2.59µM*
COc1ccc2oc(=O)cc(CN3CCN(c4ccc(F)cc4)CC3)c2c1	-1.9%	/	?	/	23.1µM*	/
CCCC(CNC(C)=O)(C1=CCCCC1)c1ccccc1 (stereo not drawn)	8.4%	0.8%	18.4µM*	19.2	13µM*	1.5%
CCCS(=O)(=O)N1CCCC(Cc2noc(-c3ccccc3)n2)C1 (stereo not drawn)	62.1%	/	/	/	/	/
CC/C(=N\NC(=O)CNC(=O)/C=C/c1ccco1)c1ccccc1	-1.6%	10.7%	-4.8%	11.8	-14.1%	5.8%
COc1ccc(C(=O)NCc2cc(C)nc3ccccc23)cc1	-5.0%	?	?	98.5	?	?
O=C(Nc1ccc(Br)cc1)c1csc(-c2ccncc2)n1	-3.1%	-15.0%	-29.8%	-12.9	?	-5.6%
O=C(NCc1cccs1)C1CC(c2ccc(Cl)cc2)=NO1 (stereo not drawn)	3.9%	-21.7%	13µM*	3.8	11.6µM*	?
Cc1cccn2c(=O)c3cc(C(=O)N4c5ccccc5CC4C)n(C)c3nc12 (stereo not drawn)	-4.9%	15.8%	18.4µM*	58.2	16.4µM*	8.1%
Cc1ccc(NC(=O)CCc2c[nH]c3ccccc23)nc1	-2.4%	?	2.59µM*	31.3	2.59µM*	?
Cc1cc(C(=O)COC(=O)c2ccccc2O)c(C)n1Cc1cccs1	-0.3%	-3.5%	?	?	14.6µM*	?
O=C1Nc2ccc(-c3ccc4c(c3)OCO4)cc2C(=O)N2CCN(C(=O)c3cccs3)C[C@H]12	-16.1%	/	/	/	/	/
COc1ccccc1OCc1nc2c3c(ncn2n1)Oc1cc(O)ccc1C3c1ccccc1 (stereo not drawn)	11.2%	/	/	/	/	/
FC(F)(F)c1ccc(N2CCOCC2)c(Nc2nc3ccccc3n3cnnc23)c1	12.9%	?	?	-61.2*	?	?
OC(c1ccc(F)c(F)c1)c1nc(-c2cnc3ccccc3c2)cs1 (stereo not drawn)	-11.3%	?	?	21.7	20.6µM*	-27.8%
CC1(C)N=C(N)N=C(N)N1c1cccc(C(=O)O)c1	-29.9%	13.0%	-4.0%	-3.1	-5.2%	-1.9%
Cc1ccc(CN2C(=O)C3(c4ccccc42)N(c2cccc(F)c2)C(=O)CS3(=O)=O)cc1 (stereo not drawn)	-11.3%	/	14.6µM*	/	?	/
CC1=C(C(=O)Nc2ccc(C(=O)N3CCN(c4cccc(Cl)c4)CC3)cc2)SCCO1	-17.7%	-0.6%	?	?	-22.1%	-0.9%
CCc1nnc(NC(=O)CSc2nnc(COc3ccccc3)n2-c2ccc(C)cc2)s1	4.0%	9.1%	?	47.1	-25.6%	3.6%
CC(C)(C)c1ccc(CCC2OCC(CN3CCCC3)O2)cc1 (stereo not drawn)	-40.9%	/	/	/	/	/
c1ccc2c(N3CCCCC3)ncnc2c1	0.0%	-20.2%	?	27.2	20.6µM*	-16.9%
Clc1ccc(/C=C/c2nc3ccccc3[nH]2)cc1	-13.1%	-25.0%	?	-13.5	?	?
Cc1ccc(NC(=O)N2CCc3c(C(=O)NCCCN4CCCC4=O)cccc32)cc1	-14.1%	/	/	/	/	/
Cc1cc(C(=O)N2C[C@H](NC(=O)Cn3nnnc3N)[C@@H](C3CC3)C2)c(C)o1	24.6%	/	/	/	/	/
SMILES	12-LOX inh	HT1080-NT tox	TDP1 cell CPT	IL-1B inflam inh	TDP1 cell noCPT	HT1080 IDH1KD tx
Cc1ccc(-c2nnc(Cc3ccc(Cl)cc3)o2)cc1	?	13.0%	-17.7%	0.0	?	3.9%
C#CC1(O)CCC2C3CCc4cc(O)cc(C)c4C3CCC21C (stereo not drawn)	?	0.0%	16.4µM*	2.0	?	-13.2%
CCCCCCn1c(=O)n2n(c1=O)C[C@]1(OC(=O)NCc3ccccc3)CN(S(=O)(=O)c3ccc(C)cc3)C[C@]1(O)C2	?	-21.7%	?	-23.8	14.6µM*	-25.6%
COCCNC(=O)Cn1c(=O)n(Cc2ccco2)c(=O)c2ccccc21	-17.6%	-0.7%	6.4%	-6.3	2.0%	11.7%
Cc1ccc(S(=O)(=O)N2CC3(O)CN(C(=O)OC(C)C)N(C(=O)OC(C)C)CC3(OC(=O)NCC3CCCCC3)C2)cc1 (stereo not drawn)	?	?	16.4µM*	?	?	?
COc1ccc(-c2nc3cnc(N4CCN(C)CC4)nc3n(CCC#N)c2=O)cc1	?	/	-24.4%	/	23.1µM*	/
Cc1nc2ccc(CNC(=O)c3cccc(CCC(C)(C)O)c3)cc2[nH]1	28.6%	/	/	/	/	/
CCCCN1CC(c2nc3ccccc3n2CCCCOc2c(C)cccc2C)CC1=O (stereo not drawn)	-10.9%	/	11.6µM*	/	7.31µM*	/
COc1ccc(-c2nnn(CC(=O)N(Cc3ccccc3Cl)C(C(=O)NCC3CCCO3)c3ccco3)n2)cc1 (stereo not drawn)	?	0.2%	?	5.5	18.4µM*	8.9%
Cc1ccc(-c2nc3nc(C)cc(C)n3c2Nc2ccc3c(c2)OCCO3)cc1	?	/	?	/	-42.1%	/
Cc1ccc2c(c1)nnn2C1CCN(S(=O)(=O)c2ccc(C(=O)N3C(C)CCCC3C)cc2)CC1 (stereo not drawn)	?	?	9.2µM*	-67.5*	9.2µM*	-22.8%
CNC(=O)[C@@H]1CN(Cc2ccc3c(c2)CCO3)C[C@H]1c1nc(COC)no1	92.3%	/	/	/	/	/
CCOC(=O)c1c(C)[nH]c(C(=O)OCC(=O)Nc2cc(C)c(Cl)cc2OC)c1C	-21.1%	-1.8%	3.66µM*	70.4	4.61µM*	-4.1%
CCOC(=O)/C=C/C(=O)Nc1cccc([N+](=O)[O-])c1	/	?	1.64µM*	-64.5*	4.11µM*	-25.9%
CC(C)N1CCC2(CC1)N=C(c1ccc3c(c1)OCO3)CC(c1cc(Cl)ccc1O)N2 (stereo not drawn)	-2.1%	?	5.8µM*	-116.9*	5.17µM*	?
Cc1ccc2c(c1)C(c1ccccc1)N(C(=O)c1ccccc1[N+](=O)[O-])CC(=O)N2 (stereo not drawn)	-4.0%	2.1%	11.6µM*	20.4	9.2µM*	-17.2%

Screening results (PubChem BioAssay)
